IDE exosite FP: exo-site inhibitors of human IDE, primary screen, biochemical, fluorescence anisotropy, probe displacement. z-score at 20 µM. purified IDE, FL-6b probe fluorescence polarization; active compounds read low. actives 6.3% (n = 17,000). Insulin-degrading enzyme (Homo sapiens), P14735;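 active means z-score of -3 or lower, meaning strong loss of probe binding signal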;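 further: His-tagged human IDE residues 42-1019 made in E. coli with 30 nM FL-6b probe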
Hits are given with their value. The full list was thinned out, with hits kept by preference.

Screening N#C[C@H]1[C@@H](c2ccc(C#Cc3ccccc3F)cc2)[C@H](CO)N1C(=O)C1CC1 returned IDE exosite FP inactive.
Cc1ccccc1-c1ccc([C@H]2[C@H](CO)N3C(=O)CN(C(=O)Nc4cccc(F)c4)C[C@@H]23)cc1 was read as IDE exosite FP -3.
For COc1ccc(NC(=O)N(C)C[C@H]2OCCCC[C@H](C)Oc3ccc(NC(=O)c4ccncc4)cc3C(=O)N([C@@H](C)CO)C[C@H]2C)cc1 the results were IDE exosite FP inactive.
For COc1ccccc1-c1ccc([C@H]2[C@@H](CO)N[C@@H]2CNC(=O)C2CCCC2)cc1 the results were IDE exosite FP -10.9.
Screening CN(C)CC#Cc1ccc([C@@H]2[C@@H](CO)N3C(=O)CN(C(=O)CN(C)C)C[C@H]23)cc1 returned IDE exosite FP inactive.
Screening C[C@H]1CN([C@@H](C)CO)C(=O)c2cccc(NC(=O)c3ccncc3)c2O[C@@H]1CN(C)Cc1ccc2c(c1)OCO2 returned IDE exosite FP inactive.
`CN1c2ccc(-c3ccc(C#N)cc3)cc2[C@@H]2[C@@H](CCN2S(=O)(=O)c2ccc(F)cc2)[C@@H]1CO` gave IDE exosite FP inactive.
`COc1ccc(C#Cc2ccc([C@@H]3[C@H](CO)N4CCCCN(C)C[C@@H]34)cc2)cc1` gave IDE exosite FP inactive.
CC(C)[C@H]1CC=CC[C@@H](C)Oc2ccccc2C(=O)N(C)[C@H](C(C)C)C(=O)N1 (mixture of isomers) was read as IDE exosite FP inactive.
CCCC#Cc1ccc([C@H]2[C@H](CO)N3CCCCN(S(=O)(=O)c4ccccc4C)C[C@@H]23)cc1 was read as IDE exosite FP inactive.
For CCCC(=O)N1CC2(C1)CN(Cc1cccnc1)[C@@H](CO)c1[nH]c3cc(OC)ccc3c12 the results were IDE exosite FP inactive.
O=C1CNC[C@@H]2[C@@H](c3ccc(-c4ccccc4F)cc3)[C@H](CO)N12 was read as IDE exosite FP inactive.
`CCCC#Cc1ccc([C@@H]2[C@@H](CO)N3C(=O)CN(C(=O)Nc4cc(F)ccc4F)C[C@@H]23)cc1` gave IDE exosite FP inactive.
Screening COCCN(C[C@H]1[C@H](c2ccccc2)[C@@H](CO)N1C(=O)C1CC1)C(C)=O returned IDE exosite FP inactive.
For COCC(=O)N1[C@H](CO)[C@H](c2ccccc2-c2cccc(F)c2)[C@@H]1C#N the results were IDE exosite FP inactive.
N#C[C@H]1[C@@H](c2ccccc2-c2cccc(F)c2)[C@@H](CO)N1C(=O)CN1CCOCC1 was read as IDE exosite FP inactive.
N#C[C@@H]1[C@H](c2ccc(C3=CCCC3)cc2)[C@@H](CO)N1C(=O)c1cccc(F)c1 was read as IDE exosite FP inactive.
Screening CO[C@H]1CN(C)C(=O)c2ccc(NS(C)(=O)=O)cc2OC[C@H](C)N(CC2CC2)C[C@H]1C returned IDE exosite FP inactive.
Screening COc1ccc(-c2ccc([C@H]3[C@H](CO)N4CCCCN(C(=O)c5ccc(F)cc5)C[C@@H]34)cc2)cc1 returned IDE exosite FP inactive.
For CCCNC(=O)N1CCC2(CC1)CN(Cc1cccc(OC)c1)[C@H](CO)c1[nH]c3cc(OC)ccc3c12 the results were IDE exosite FP -4.64.
`CCC(=O)N1CC2(C1)CN(Cc1cccc(Cl)c1)[C@H](CO)c1[nH]c3cc(OC)ccc3c12` gave IDE exosite FP inactive.
COc1cccc(-c2ccc([C@H]3[C@@H](CO)N4C(=O)CN(C(=O)C5CCOCC5)C[C@@H]34)cc2)c1 was read as IDE exosite FP -4.5.
For CN(C)CC(=O)N1[C@H](C#N)[C@@H](c2ccc(-c3ccccc3F)cc2)[C@H]1CO the results were IDE exosite FP inactive.
For C[C@H]1CCCCO[C@@H](CN(C)CC2CC2)[C@@H](C)CN([C@@H](C)CO)C(=O)c2cc(NC(=O)c3ccccc3)ccc2O1 the results were IDE exosite FP inactive.
For CCCNC(=O)N1CC(=O)N2[C@H](C1)[C@H](c1ccc(C#Cc3ccc(F)cc3)cc1)[C@@H]2CO the results were IDE exosite FP inactive.
Screening CCC(=O)N1CC(=O)N2[C@H](CO)[C@H](c3ccc(C#Cc4cccc(F)c4)cc3)[C@H]2C1 returned IDE exosite FP -3.99.
Screening COCCNC(=O)C[C@H]1CC[C@H]2[C@@H](COC[C@@H](O)CN2C(=O)c2cc(Cl)cc(Cl)c2)O1 returned IDE exosite FP inactive.
`COc1ccc(C#Cc2ccc([C@H]3[C@@H](CO)N4CCCCN(C)C[C@H]34)cc2)cc1` gave IDE exosite FP inactive.
`COCC(=O)N1CCCCN2[C@H](CO)[C@@H](c3ccc(C#Cc4ccc(OC)cc4)cc3)[C@@H]2C1` gave IDE exosite FP inactive.
Cc1ccccc1-c1ccc([C@H]2[C@@H](CO)N3CCCCN(C(=O)Nc4ccccc4)C[C@@H]23)cc1 was read as IDE exosite FP inactive.
